# Laboratory results: PubChem BioAssay (NCI)
# The panel holds about 83,000 compounds, 20% with a hit somewhere; the sample as a whole holds those more often.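 48-hour exposure, single concentration, 96-well plates; percent growth endpoint where 0 means no net growth. Active: below 10.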 A number with no mark means an inactive call. Calls of active or inactive are those of the source.
# Columns and labels:
# Experiment in all cases: NCI-60 one-dose screen, 48 h (100 = growth as untreated, 0 = no growth, -100 = all killed)
# [1] = test system: SR leukemia; conditions: 10 µM
# [2] = test system: RPMI-8226 leukemia; conditions: 10 µM
# [3] = test system: OVCAR-8 ovarian; conditions: 10 µM
# [4] = test system: OVCAR-5 ovarian; conditions: 10 µM
# [5] = test system: OVCAR-4 ovarian; conditions: 10 µM
# [6] = test system: SK-OV-3 ovarian; conditions: 10 µM
# [7] = test system: IGROV1 ovarian; conditions: 10 µM
# [8] = test system: OVCAR-3 ovarian; conditions: 10 µM
# [9] = test system: HS 578T breast; conditions: 10 µM
# [10] = test system: NCI/ADR-RES ovarian; conditions: 10 µM
# [11] = test system: T-47D breast; conditions: 10 µM
# [12] = test system: BT-549 breast; conditions: 10 µM
# [13] = test system: MDA-MB-435 melanoma; conditions: 10 µM
# [14] = test system: SW-620 colon; conditions: 10 µM
# [15] = test system: MCF7 breast; conditions: 10 µM unless noted
# [16] = test system: HCT-116 colon; conditions: 10 µM
# [17] = test system: HCC-2998 colon; conditions: 10 µM
# [18] = test system: KM12 colon; conditions: 10 µM
Structure (SMILES),growth [1],growth [2],growth [3],growth [4],growth [5],growth [6],growth [7],growth [8],growth [9],growth [10],growth [11],growth [12],growth [13],growth [14],growth [15],growth [16],growth [17],growth [18]
O=C(CCl)N1CCN(C/C=C/c2ccccc2)CC1,23.1%,90.5%,80%,111%,81.6%,99.7%,40.8%,116%,100%,105%,83.8%,94%,85%,90.3%,62.1%,68.5%,125%,112%
S=c1[nH]ccn1-c1ccccc1Cl,101%,95.6%,105%,114%,103%,111%,108%,98.2%,142%,115%,107%,117%,108%,111%,99.5%,107%,113%,104%
N#Cc1c(N)sc(=S)c2c1CCCC2,93.6%,95.1%,103%,108%,102%,103%,116%,113%,104%,104%,95.7%,98.5%,109%,112%,93.3%,104%,106%,110%
O=C(O)c1cc([N+](=O)[O-])ccc1Cl,88.4%,88.8%,96.1%,104%,107%,106%,117%,115%,119%,103%,99.6%,97.1%,107%,98.5%,88%,102%,,95%
CNC(=O)c1ccccc1CC1(O)c2ccccc2Oc2ccccc21,8.48% (active),70.5%,74.4%,80.4%,83.6%,73.7%,43%,24.7%,63.5%,29%,49.4%,65%,-51.3% (active),29.2%,25.6%,32.4%,80.9%,34.5%
COCCOC(=O)c1ccc(C(C)C)cc1,95.7%,108%,103%,104%,104%,82.1%,104%,99.5%,117%,96%,85%,98.5%,102%,104%,95.6%,100%,103%,101%
CCCCC(O)c1ccccc1 (stereo not drawn),98%,108%,93.8%,115%,100%,95.4%,110%,109%,116%,99.3%,87.2%,110%,108%,108%,103%,108%,104%,106%
CCCCOC(OCCCC)c1ccccc1,103%,110%,108%,107%,109%,115%,115%,105%,111%,97.9%,100%,107%,112%,110%,97.8%,112%,,110%
CCOC(=O)c1cc2cccc(OC)c2oc1=O,104%,95.4%,116%,114%,109%,117%,108%,138%,121%,111%,106%,88.6%,110%,111%,105%,101%,108%,113%
CCOc1ccc(/C=C/C(=O)c2ccccc2)cc1,40.6%,9.27% (active),95.6%,106%,102%,103%,74.8%,93.7%,120%,105%,88.8%,102%,89.2%,96.4%,70.5%,83.7%,92.5%,80.2%
COCCOCCCl,108%,115%,110%,106%,105%,109%,116%,111%,102%,109%,98.1%,107%,106%,101%,100%,99.7%,101%,107%
CCCCCCCCCCC(C)Br (stereo not drawn),93.8%,101%,108%,104%,109%,98.3%,106%,108%,116%,105%,99.2%,105%,99.6%,106%,98.4%,100%,91%,107%
O=C(O)c1cccc([N+](=O)[O-])c1O,94.4%,107%,113%,112%,111%,98.4%,94.4%,116%,112%,102%,101%,93.6%,101%,105%,119%,98.9%,,110%
CC(=O)NCc1cc(C)c(C)cc1C,97.6%,88.1%,104%,95.5%,106%,97.6%,104%,101%,108%,105%,89%,100%,114%,107%,97.4%,101%,115%,95.7%
O=C(O)C(Cc1ccccc1)C(=O)O,101%,109%,109%,111%,96.3%,103%,113%,110%,104%,106%,103%,99.1%,111%,105%,99.8%,96.8%,106%,107%
CCOC(=O)C1OC1c1ccccc1 (stereo not drawn),98.7%,113%,106%,102%,101%,99%,108%,101%,115%,106%,98.8%,102%,107%,107%,96%,98.6%,108%,100%
Oc1ccccc1-c1nnco1,90.4%,86.8%,98.9%,107%,83.1%,91.1%,86.3%,101%,45.1%,93.1%,82%,77.5%,91.5%,98.3%,102%,106%,,100%
CCCCC/C=N/Nc1nc(C)cc(=O)[nH]1,90.4%,119%,100%,104%,107%,113%,109%,114%,101%,99.9%,103%,109%,95.7%,104%,92.9%,101%,98.8%,106%
CC(=O)c1ccc(C)c(N)c1,106%,101%,96.4%,102%,111%,98.6%,95.8%,108%,96.9%,91.2%,99.8%,94.7%,114%,101%,97.1%,94.2%,108%,97%
